In the OligoGym collection:

Target: SLIT1
Experiment: pooled miR-30 sensor sort-seq; sequence = guide strand
Conditions: shRNA
Also: reference of the scale not given here.

Row | Sequence | sensor-assay potency score (higher = more potent)
1 | TTGACACTGAGCAACTTCTCAC | -0.268
2 | TTGAGGATCTGCCACAGGCGGA | -1.35
3 | TTCAATCGCAGTTCTGCCGTGG | 0.209
4 | TGAAGGTAGACAGCTGTCCCGG | -1.03
5 | TTGCTCACACAGCTCGCCCGAA | -0.836
6 | TTGCTTAAGGAACTGATCTTGT | -0.323
7 | TTGCAGGTCAGTGAACTGCAGG | -1.32
8 | TTCTTGCTCTTGATCTGCCCGA | -0.859
9 | TTCAATTTCTGACACCTTGTTG | -0.171
10 | TTGACATGGGTTCAGATCCGGA | -1.04
11 | TAAGTTTTTTAAACATCCCAGT | -1.01
12 | TTGTGGATGCAGCTGATGCGGT | -0.921

Target: SLITRK3
Experiment: as above
Conditions: shRNA

Row | Sequence | sensor-assay potency score (higher = more potent)
13 | AATGACATTGTAATCTGCCTGC | 0.274
14 | TTCTCATTGAGGTCTATCTGGA | -0.877
15 | TCTTTTTCCAGCAAGGTCCGGT | -0.176
16 | TTGCAGTTGACAGTCAAGCCAA | -0.544
17 | TTGAACTCAAAGTACAAGTAGT | -0.338
18 | TTCATGTAGATATAGTCTCTTT | -0.676
19 | TTGATGTGCAAATTACAGGTAC | -0.245
20 | TTTCTCGTAGGTCCTTTCCATG | -1.36
21 | TTATCCACAACATCCTTCCTCT | 0.0957
22 | TAAAAAAGAACCTTTAACCTAT | 0.15
23 | TTGCACATTTGGGTAACCGGGT | -0.695
24 | TTAACTTCACAGTAGCATGGAT | -0.128

Target: SLITRK5
Experiment: as above
Conditions: shRNA

Row | Sequence | sensor-assay potency score (higher = more potent)
25 | TACATCTGAATAGTCAGGGCAC | 0.215
26 | TACAGCAAACGCTAGAGTCTGC | -0.49
27 | TAGTCAGAAATAAGTCTCCTTG | -0.638
28 | TAATACAGTGTGACACCTCTGC | 0.818
29 | AACATTGCTACCTAGATGCAAA | -1.34
30 | TTGGATGAGTGACTTCAGCTGG | 0.319
31 | TCGCTCTGGTTCTTCTTCCTGC | -1.1
32 | TTATTCAAGAATAGCAGCTGGA | -0.212
33 | TAATTGACAAACTCATTGGGAT | 0.191
34 | TACAGTGTGACACCTCTGCAAA | -1.11
35 | TTCCAGACTGAATCTCGCGGAT | -0.818

Target: SLMAP
Experiment: as above
Conditions: shRNA

Row | Sequence | sensor-assay potency score (higher = more potent)
36 | ATACTCTTTCTGCACATCCTTT | -0.952
37 | TTTAATGTTATAAATAATCTGG | -0.423
38 | TAATTCTCTTAATTCTTCCTGA | 0.412
